According to PubChem BioAssay AID2330 (Broad Institute, 2010):
About 2,800 (7.6%) of roughly 37,000 compounds were called active. Not shown: some 1% with an inconclusive outcome. The full list was thinned out, with actives kept by preference. A number with no mark means an inactive call. No stated cut-off is given here; in the data, active means inhibition above about 80%; inconclusive means no clear call, values can overlap the other calls; inactive means below that.

experiment: NOMO-1 AML cell viability reduction, primary screen, STK33 inhibitor project, CellTiter-Glo luminescence (AID 2330); conditions: NOMO-1 AML viability, 72 h, stronger effect = higher value, concentration not given here

Structure (SMILES) | inhibition
COC(=O)c1ccc(NC(=O)CSc2nc(-c3ccccc3)c(-c3ccccc3)[nH]2)cc1 | 102% (active)
C[C@H]1CN([C@@H](C)CO)C(=O)Cc2cc(NC(=O)Nc3cccc4ccccc34)ccc2O[C@@H]1CN(C)S(C)(=O)=O | 0.688%
S=c1cc(-c2ccccc2)oc(-c2ccccc2)c1 | 61.2%
O=C(CSc1nc(O)cc(=O)n1-c1ccccc1F)Nc1ccc(Cl)cc1Cl | 9.63%
C[C@@H]1CN([C@H](C)CO)C(=O)c2cccc(NC(=O)C3CCOCC3)c2O[C@H]1CN(C)S(=O)(=O)c1ccc(Cl)cc1 | 7.24%
Cc1ccc(-n2nnnc2-c2cnn(-c3ccccc3)c2C)cc1 | 29.6%
C[C@@H]1CN([C@@H](C)CO)C(=O)c2cc(NS(=O)(=O)c3ccccc3)ccc2O[C@H]1CN(C)CC1CC1 | -13.4%
CCN1CCN(S(=O)(=O)c2cc(OCC(N)=O)c(C)cc2Cl)CC1 | 12.8%
O=C(O)c1c(Br)c(Br)c(Br)c(Br)c1-c1c2ccc(=O)cc-2oc2cc(O)ccc12 | 21.5%
CC(C)NC(=O)Nc1ccc2c(c1)CC(=O)N([C@H](C)CO)C[C@@H](C)[C@@H](CN(C)Cc1ccc(C(=O)Nc3ccccc3N)cc1)O2 | 60.7%
C[C@@H]1CCCCO[C@@H](CN(C)C)[C@@H](C)CN([C@H](C)CO)C(=O)c2cc(NC(=O)c3ccncc3)ccc2O1 | 17.5%
CC(=O)c1cccc(NC(=O)CN(C)S(=O)(=O)c2ccc3ccccc3c2)c1 | 19.7%
CC(C)(C)c1ccc(OCC(=O)Nc2cccc(NC(=O)c3ccccc3)c2)cc1 | 25.3%
COc1ccc(S(=O)(=O)Nc2ccc3c(c2)C(=O)N([C@@H](C)CO)C[C@H](C)[C@@H](CN(C)Cc2ccc(C(F)(F)F)cc2)O3)cc1 | 33.8%
COC(=O)c1ccc(NCc2cc(O)ccc2O)cc1 | 96.2% (active)
COc1ccc2nc3c(nc2c1)C(=O)c1ccccc1C3=O | 29.2%
C[C@@H]1CN([C@H](C)CO)C(=O)c2cccc(NC(=O)Nc3ccccc3)c2O[C@H]1CN(C)Cc1ccccc1 | 75.5%
Cc1cc(Cl)c(S(=O)(=O)Nc2ccc3c(c2)OCCO3)cc1OCC(N)=O | 20.2%
C[C@@H]1CN([C@@H](C)CO)C(=O)Cc2cc(NC(=O)C3CCCCC3)ccc2O[C@@H]1CN(C)Cc1ccncc1 | 15.8%
Cc1nc(SCC(=O)Nc2ccc(C(=O)O)cc2)[nH]c(=O)c1C | 24.5%
COc1ccc(CN(C)C[C@H]2Oc3ccc(NS(=O)(=O)c4ccc(Cl)cc4)cc3CC(=O)N([C@@H](C)CO)C[C@H]2C)cc1 | 40.8%
Cc1ccc(S(=O)(=O)N(C)C[C@H]2Oc3ccc(NC(=O)Cc4cn(C)c5ccccc45)cc3CC(=O)N([C@@H](C)CO)C[C@H]2C)cc1 | 15.7%
Cc1ccc(NC(N)=O)cc1 | 0.872%

Structure (SMILES) | inhibition
COc1ccc(CN(C)C[C@@H]2Oc3ccc(NC(=O)Nc4ccc5c(c4)OCO5)cc3CC(=O)N([C@H](C)CO)C[C@H]2C)cc1 | 8.79%
O=C(CN1C(=O)c2ccccc2S1(=O)=O)Nc1ccc(F)c(F)c1 | 36.7%
Cc1cc2c(=O)n(C)c(SCC(=O)c3cc4ccccc4o3)nc2s1 | -4.22%
Cc1cc(C)cc(OCC(=O)Nc2cccc(-c3nnc(-c4ccccc4)o3)c2)c1 | 42.7%
COc1ccc(C)c(Cn2c(-c3nonc3N)nc3ccccc32)c1 | 112% (active)
S=C(NCC1CC1)Nc1ccc(Cl)cc1 | 34.8%
CN1C(=O)C(O)(CC(=O)c2ccco2)c2cc([N+](=O)[O-])ccc21 (centres undefined) | 36.2%
O=C(c1ccc(Cl)cc1)n1c(=O)oc2cc(Cl)ccc21 | 132% (active)
COc1ccc(NC(=O)c2ccc(OCC(=O)Nc3ccccc3F)cc2)cc1Cl | 19.2%
O=C(Nc1ccc(Cl)cc1C(=O)NCc1ccco1)c1ccco1 | 31.2%
O=C(CN(C1CCCCC1)S(=O)(=O)c1ccc(Cl)cc1)Nc1ccccc1C(F)(F)F | 25.5%
O=C(OCC1OC(Oc2ccc(O)cc2COC(=O)C2(O)C(O)CCC(O)C2O)C(O)C(O)C1O)c1ccccc1 (centres undefined) | 17%
C[C@H](CO)N1C[C@H](C)[C@H](CN(C)C(=O)Nc2ccc(C(F)(F)F)cc2)Oc2ccc(NS(C)(=O)=O)cc2CC1=O | -2.28%
C=C1C(=O)O[C@@H]2[C@H]3C(CO)=CC(=O)C3=C(C)C[C@H](OC(=O)Cc3ccc(O)cc3)[C@@H]12 | 120% (active)
COc1ccc(S(=O)(=O)N(C)C[C@H]2Oc3ccc(NS(C)(=O)=O)cc3C(=O)N([C@H](C)CO)C[C@H]2C)cc1 | -0.557%
Cn1c(Cc2csc(N)n2)nnc1SC/C=C/c1ccccc1 | 23.5%
C[C@H](CO)N1C[C@H](C)[C@H](CN(C)Cc2ccc(-c3ccccc3)cc2)Oc2ccc(NS(=O)(=O)c3ccccc3)cc2C1=O | 93.2% (active)
CC1(C)Cc2c(sc3ncn4nc(COc5ccc(Cl)cc5)nc4c23)C(C)(C)N1 | 142% (active)
COc1cc(C2OC(c3ccc(O)c(OC)c3)C(C)(O)C2C)ccc1O (centres undefined) | 119% (active)
C[C@@H]1CN([C@@H](C)CO)C(=O)c2cccc(N(C)C)c2O[C@H]1CN(C)S(=O)(=O)c1cccs1 | 22.8%
Cc1ccc(S(=O)(=O)N(C)C[C@@H]2Oc3ccc(NS(=O)(=O)c4c(C)noc4C)cc3CC(=O)N([C@H](C)CO)C[C@H]2C)cc1 | -13.6%
CCn1c(=O)cc(O)c2ccccc21 | 27.9%
Cc1ccccc1NC(=O)CSc1nnc(-c2ccc([N+](=O)[O-])cc2)n1C | -7.25%

Structure (SMILES) | inhibition
C[C@H](CO)N1C[C@H](C)[C@H](CN(C)Cc2ccc(Oc3ccccc3)cc2)Oc2c(NC(=O)CCCCCC(=O)Nc3ccccc3N)cccc2C1=O | 139% (active)
COc1cc(OC)cc(C2C(C#N)=C(N)OC(N)=C2C#N)c1 | 38.6%
N#C/C(=C\c1ccc(O)c(O)c1)C(=O)NCc1ccccc1 | 133% (active)
CN(C)c1nc(SCCO)nc(N(C)C)n1 | 33.8%
Cc1cccc(NC(=O)CSc2nnc(-c3ccccc3)n2C2CCCCC2)c1C | 22.3%
C[C@H]1CN([C@@H](C)CO)C(=O)c2cccc(NC(=O)Nc3ccccc3)c2O[C@@H]1CN(C)S(C)(=O)=O | -0.709%
COc1ccc(S(=O)(=O)Nc2cccc3c2O[C@@H](CN(C)S(=O)(=O)c2c(C)noc2C)[C@@H](C)CN([C@H](C)CO)C3=O)cc1 | 0.67%
C[C@@H]1CN([C@H](C)CO)C(=O)Cc2cc(NC(=O)Nc3cccc4ccccc34)ccc2O[C@@H]1CN(C)Cc1ccc(C(F)(F)F)cc1 | 105% (active)
O=C(Cn1cnc([N+](=O)[O-])n1)Nc1c(Cl)cccc1Cl | -1.21%
Cc1ccc(S(=O)(=O)Nc2ccc3c(c2)C(=O)N([C@@H](C)CO)C[C@@H](C)[C@@H](CN(C)Cc2ccncc2)O3)cc1 | 22.8%
C[C@H](CO)N1C[C@H](C)[C@@H](CN(C)Cc2ccccc2)Oc2c(NC(=O)CCCCCC(=O)Nc3ccccc3N)cccc2C1=O | 126% (active)
Cc1c(Cl)cccc1NC(=O)Cn1cc(C(=O)c2cccs2)c2ccccc21 | 88.1% (active)
CC(Sc1nc2ccccc2[nH]1)c1nc2ccccc2[nH]1 (centres undefined) | 4.08%
Cc1ccc(S(=O)(=O)N(C)C[C@@H]2Oc3ccc(NC(=O)Cn4cnnn4)cc3CC(=O)N([C@H](C)CO)C[C@H]2C)cc1 | -11.1%
C[C@@H]1CN([C@H](C)CO)C(=O)c2cccc(NS(=O)(=O)c3ccc(Cl)cc3)c2O[C@@H]1CN(C)Cc1ccc(Oc2ccccc2)cc1 | 49.7%
Cc1noc(C)c1NC(=O)Nc1cccc2c1O[C@H](CN(C)C(=O)Nc1ccccc1)[C@@H](C)CN([C@H](C)CO)C2=O | 30.8%
O=C(CCn1cnc2ccccc2c1=O)Nc1cccc(C(F)(F)F)c1 | -23.9%
COc1c(C)c2c(c(O)c1C/C=C(\C)CCC(=O)O)C(=O)OC2 | 139% (active)
C[C@@H]1CN([C@@H](C)CO)C(=O)c2cc(NC(=O)Cc3ccccc3)ccc2O[C@H]1CN(C)Cc1ccc(Cl)c(Cl)c1 | 54.8%
CCOC(=O)c1nnn(-c2nonc2-n2cccc2)c1CN1CCOCC1 | 24.9%
Cn1nc(CC(=O)Nc2ccc3c(c2)oc2ccccc23)c2ccccc2c1=O | 37.5%
Cc1ccc(S(=O)(=O)Nc2cccc3c2O[C@H](CN(C)C(=O)Nc2ccc(C(F)(F)F)cc2)[C@@H](C)CN([C@@H](C)CO)C3=O)cc1 | -0.901%
C[C@@H]1CN([C@H](C)CO)C(=O)Cc2cc(NC(=O)C3CCCCC3)ccc2O[C@@H]1CN(C)Cc1ccc(C(F)(F)F)cc1 | 101% (active)
